# According to PubChem BioAssay (NCATS):
# Results filed as inconclusive are left out. Activity calls are given as the source filed them. Calls come from the whole dose curve; as a rule, active = well fitted cell-killing curve with a large enough effect; inconclusive = small, poorly fitted or top-dose-only effect, or effect the other way; inactive = no such curve, though single readings can be large or run the other way.
# Experiment: Quantitative High-Throughput drug screen in 47 multiple myeloma cell lines against the NCATS MIPE library collection: KMM1_JCRB cell viability assay (AID 1918960); note: nearly all actives have a fitted effect of over 30% in size
# Conditions: KMM1 myeloma viability, CellTiter-Glo ATP luminescence, 48 h; series mostly up to 45.8 µM; viability (% of DMSO): at the top concentration
# Source text: PI: Beverly A. Mock Ph.D.
# Laboratory of Cancer Biology and Genetics,
# Center for Cancer Research, National Cancer Institute,
# National Institute of Health, Bethesda, Maryland
# Drug resistance and disease progression are common in multiple myeloma (MM) patients, underscoring the need for new therapeutic combinations. […] We hypothesized that effective combinations would reduce MYC expression and enhance p16 activity. […] These preclinical data identify potentially useful drug combinations for evaluation in drug-resistant MM and reveal potential mechanisms of combined drug sensitivity.
# Described herein is the primary MIPE qHTS used to cherrypick compounds. Validated compounds were then further tested for potential synergistic activiy.
# [1] Peat TJ, Gaikwad SM, Dubois W, Gyabaah-Kessie N, Zhang S, Gorjifard S, Phyo Z, Andres M, Hughitt VK, Simpson RM, Miller MA, Girvin AT, Taylor A, Williams D, D'Antonio N, Zhang Y, Rajagopalan A, Flietner E, Wilson K, Zhang X, Shinn P, Klumpp-Thomas C, McKnight C, Itkin Z, Chen L, Kazandijian D, Zhang J, Michalowski AM, Simmons JK, Keats J, Thomas CJ, Mock BA. Drug combinations identified by high-throughput screening promote cell cycle transition and upregulate Smad pathways in myeloma. Cancer Lett. 2023 Aug 1;568:216284. doi: 10.1016/j.canlet.2023.216284. Epub 2023 Jun 24. PMID: 37356470; PMCID: PMC10408729.
# SEQUENCE No. (e.g., 1, 2, 3, etc.); […] (e.g., Cells, Incubation, Reagent, etc.); VALUE and DESCRIPTION.
# 1; Cells; 5 uL; white, solid bottom 1536-well Greiner assay plate.
# 2; Compounds; 23 nL; Kalypsis pin tool (Wako USA) equipped with a 1536-well pin head to transfer to the assay plates.
# 3; Incubation; 48 hours; 37C incubation.
# 4; Reagent;5uL; CellTiter Glo (Promega).
# 5; Detector; 425V; Luminescence; Viewlux PerkinElmer.
# NOTES (numbers refer to Sequence numbers above)
# 1. The cell-based screening methods employed in this study were like those previously published. Briefly, the corresponding myeloma cell lines were screened in 1,536-well plates with 500 cells, 5-uL per well for inhibition of cell viability (assessed by measuring ATP levels with CellTiterGlo).
# 2. NCATS MIPE 4.0 library of approved and investigational drugs were added using the Kalypsis pin tool. Wells treated with DMSO only for 100% viability and media only cells for 0% viability were used as controls.
# 3. The assay plates were covered and incubated for 48 hours in a 37C, 5% CO2 incubator with controlled humidity.
# 4. After 48 hours, CellTilter-GloTM luminescent substrate mix (Promega) reagent was added to the assay plate and plates we incubated for 5 min at room temperature.
# 5. Signal was measured as median relative luminescence units on a ViewLux (PerkinElmer) multiplate reader.
# [1] Heske CM, Davis MI, Baumgart JT, Wilson K, Gormally MV, Chen L, Zhang X, Ceribelli M, Duveau DY, Guha R, Ferrer M, Arnaldez FI, Ji J, Tran HL, Zhang Y, Mendoza A, Helman LJ, Thomas CJ. Matrix Screen Identifies Synergistic Combination of PARP Inhibitors and Nicotinamide Phosphoribosyltransferase (NAMPT) Inhibitors in Ewing Sarcoma. Clin Cancer Res. 2017 Dec 1;23(23):7301-7311. doi: 10.1158/1078-0432.CCR-17-1121. Epub 2017 Sep 12. PMID: 28899971; PMCID: PMC6636827.
# Potency is the fitted concentration of half-maximal effect.
SMILES,Potency,viability (% of DMSO)
Cc1ccc(S(=O)(=O)Nc2nc3ccccc3nc2Nc2ccc3nsnc3c2)cc1,0.911 µM (active),–
Cc1cccc(-c2[nH]c(C(C)(C)C)nc2-c2ccc3c(c2)OCO3)n1,3.72 µM (active),–
COc1cc2ncn(-c3cc(OCc4ccccc4S(C)(=O)=O)c(C#N)s3)c2cc1OC,–,75.3% (inactive)
Cc1[nH]c(C=C2C(=O)Nc3ccc(S(=O)(=O)N(C)c4cccc(Cl)c4)cc32)c(C)c1C(=O)N1CCN(C)CC1,6.62 µM (active),–
COc1cc([C@H]2Oc3cc([C@H]4Oc5cc(O)cc(O)c5C(=O)[C@H]4O)ccc3O[C@H]2CO)ccc1O,–,106% (inactive)
O=C(Nc1cccc(Cl)c1)Nc1ncc(CCNc2ncnc3ccsc23)s1,5.9 µM (active),–
CCN(CC)CCCCNc1nc2cc(Cl)c(Cl)cc2nc1-c1ccc(-c2cccs2)s1,9.35 µM (active),–
CC[C@H](C)n1cc(C)c2c(C(=O)NCc3c(C)cc(C)[nH]c3=O)cc(-c3ccc(N4CCNCC4)nc3)cc21,–,116% (inactive)
COc1ccc(C=CC(=O)Nc2ccccc2C(=O)O)cc1OC,–,111% (inactive)
CC[C@H](NC(=O)[C@H](C)NC)C(=O)N1C[C@@H](O)C[C@H]1Cc1c(-c2[nH]c3cc(F)ccc3c2C[C@H]2C[C@H](O)CN2C(=O)[C@H](CC)NC(=O)[C@H](C)NC)[nH]c2cc(F)ccc12,14.8 µM (active),–
CCOC(=O)N1c2ccc(C(F)(F)F)cc2[C@@H](N(Cc2cc(C(F)(F)F)cc(C(F)(F)F)c2)C(=O)OC)C[C@H]1CC,–,95.4% (inactive)
CN[C@@H](C)[C@H]1[C@H](O)C[C@@]2(C)[C@@H]3CC[C@H]4C(C)(C)[C@@H](NC)CC[C@@]45C[C@@]35CC[C@]12C,–,91.3% (inactive)
CCCCCCOC(=O)N=C(N)c1ccc(NCc2nc3cc(C(=O)N(CCC(=O)OCC)c4ccccn4)ccc3n2C)cc1,16.6 µM (active),–
Cc1ccc2c(=O)c3cccc(CC(=O)O)c3oc2c1C,–,111% (inactive)
CC1CCN(c2cc(N3CCN(C)CC3)ccc2NC(=O)c2cc(C#N)c[nH]2)CC1,–,111% (inactive)
COc1cc2nccc(Oc3ccc(NC(=O)Nc4cc(C)on4)c(Cl)c3)c2cc1OC,3.72 µM (active),–
CC1(C)CC(=O)c2c(C(F)(F)F)nn(-c3ccc(C(N)=O)c(NC4CCC(O)CC4)c3)c2C1 (stereo not given),–,92% (inactive)
CCCCCCCCCCCCCCCC(=O)O[C@H]1[C@@H](O)[C@@H](O)[C@@H]([C@H](NC(=O)[C@@H]2C[C@@H](CCC)CN2C)[C@H](C)Cl)O[C@@H]1SC,8.33 µM (active),–
CCCCC[C@H](O)C=C[C@H]1[C@H](O)CC(=O)[C@H]1CC=CCCCC(=O)O,–,126% (inactive)
CC(C)c1onc(-c2c(Cl)cccc2Cl)c1COc1ccc(C=Cc2cccc(C(=O)O)c2)c(Cl)c1,–,108% (inactive)

SMILES,Potency,viability (% of DMSO)
O=C(O)CCC=CCC[C@@H]1[C@H](N2CCCCC2)[C@@H](O)C[C@@H]1OCc1ccc(-c2ccccc2)cc1,–,98.5% (inactive)
CC(C)(C)c1nc(-c2cccc(NS(=O)(=O)c3c(F)cccc3F)c2F)c(-c2ccnc(N)n2)s1,3.32 µM (active),–
COc1cc(F)c(C(C)C)cc1-c1ccc(C(F)(F)F)cc1CN1C(=O)O[C@H](c2cc(C(F)(F)F)cc(C(F)(F)F)c2)[C@@H]1C,–,100% (inactive)
CCCCn1c(=O)n(Cc2ccccc2F)c(=O)c2[nH]c(Cc3ccc(NC(C)=O)cc3)nc21,–,87.1% (inactive)
N#CC(c1ccnc(NCCc2cccnc2)n1)c1nc2ccccc2s1 (stereo not given),4.69 µM (active),–
CN1C(=O)C(Cc2c[nH]c3ccccc23)NC1=S (stereo not given),–,87.2% (inactive)
COc1cccc(OC)c1-c1cc(C(=O)NC2(C(=O)O)C3CC4CC(C3)CC2C4)nn1-c1ccnc2cc(Cl)ccc12 (stereo not given),–,92.6% (inactive)
CC1=C(C(=O)Nc2cc3cn[nH]c3cc2F)C(c2ccc(C(F)(F)F)cc2)CC(=O)N1 (stereo not given),–,111% (inactive)
CC[C@@H]([C@H](C)O)n1ncn(-c2ccc(N3CCN(c4ccc(OCC5CO[C@@](Cn6cncn6)(c6ccc(F)cc6F)C5)cc4)CC3)cc2)c1=O (stereo not given in full),5.9 µM (active),–
Cc1ccc(C(=O)N(CCCN)[C@@H](c2nc3cc(Cl)ccc3c(=O)n2Cc2ccccc2)C(C)C)cc1,0.001 µM (active),–
N#CC(c1ccc(Cl)cc1)c1c(Cl)cc(-n2ncc(=O)[nH]c2=O)cc1Cl (stereo not given),5.9 µM (active),–
OC(c1cc(C(F)(F)F)nc2c(C(F)(F)F)cccc12)C1CCCCN1 (stereo not given),20.9 µM (active),–
CCCCOCCOc1nc(-c2ccc(C(=O)O)c(F)c2)sc1C,–,105% (inactive)
CNC1[C@H](O)C(O[C@@H]2C(O)C(O[C@H]3O[C@H]([C@@H](C)NC)CC[C@H]3N)[C@@H](N)C[C@H]2N)OC[C@]1(C)O (stereo not given in full),–,83.9% (inactive)
CC(C)C[C@@H](C(=O)N[C@H](C(=O)OC1CCCC1)c1ccccc1)[C@H](O)C(=O)NO,4.18 µM (active),–
O[C@@H](COc1cccc2ncccc12)CN1CCN(C2c3ccccc3[C@@H]3[C@H](c4ccccc42)C3(F)F)CC1 (stereo not given in full),–,91.6% (inactive)
C#CCN(C)CC1=Cc2ccccc2Oc2ccccc21,–,91.6% (inactive)
O=C(C=Cc1ccc(O)cc1)c1ccc(O)cc1O,16.6 µM (active),–
O=S(=O)(O)c1ccc2cc(N=Nc3cc(S(=O)(=O)O)c4cccnc4c3O)ccc2c1,–,112% (inactive)
CC1C(=O)OC2C(O)C34C5CC(C(C)(C)C)C36C(OC(=O)C6O)OC4(C(=O)O5)C12O (stereo not given),–,111% (inactive)
